# Hits are enriched below; roughly 12% of the tested compounds scored in any of these assays.
# Sm TGR inh: S. mansoni TGR enzyme inhibition; Potency, µM (series often up to 114 µM), inactives show at the highest dose activity change, negative = inhibition, hits mostly inhibitors; AID 485364; purified TGR, DTNB reduction, TNB absorbance 405 nm; Q962Y6; 360,000 compounds, 3% hits; also: % is scaled to controls: 0 for no effect and ±100 for the full control effect; nearly all actives have a fitted effect of over 60% in size
#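 First, TGR (20 nM dispensed) and NADPH were mixed with compound. Second, a 15 min room-temperature incubation followed. Third, further NADPH and then DTNB were added to start the reaction. Finally, TNB absorbance was monitored kinetically.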
# AmpC inh no detg: AmpC beta-lactamase inhibition without detergent; AmpC nitrocefin hydrolysis, absorbance 480 nm, 0.0001% Triton; Potency, µM (highest dose often 57.1 µM), for inactives: top-dose activity change, negative = inhibition, most hits filed as inhibitors; 330,000 compounds, 0.52% hits;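 also: plate controls were no compound for no effect and no enzyme for full effect; nearly all actives have a fitted effect of over 20% in size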
# Target sequence (P00811 whole entry, looked up): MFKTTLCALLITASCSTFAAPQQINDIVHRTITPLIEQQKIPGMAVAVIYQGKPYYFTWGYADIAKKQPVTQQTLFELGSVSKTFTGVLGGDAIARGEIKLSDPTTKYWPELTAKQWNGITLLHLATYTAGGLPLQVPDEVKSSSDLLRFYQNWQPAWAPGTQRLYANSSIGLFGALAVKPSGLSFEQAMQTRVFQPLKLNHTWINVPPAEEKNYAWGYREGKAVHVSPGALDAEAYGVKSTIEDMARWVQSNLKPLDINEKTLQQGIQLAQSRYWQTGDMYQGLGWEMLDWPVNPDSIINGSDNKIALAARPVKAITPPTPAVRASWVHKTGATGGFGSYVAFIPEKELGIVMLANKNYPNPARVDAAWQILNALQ
#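 AmpC (5.3 nM in the dispensed reagent) in 20 mM phosphate pH 7.0 with 0.01% (detergent screen) or 0.0001% Triton X-100 was preincubated with compounds for 15 min at room temperature. Nitrocefin was then added from an 800 uM solution, and hydrolysis was followed at 480 nm.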
# SARS PLP yeast: SARS-CoV PLP inhibition in yeast; AID 485353; Potency, µM (titrated, usually from 32.9 µM), inactives show top-dose activity, positive = growth rescue, most hits filed as activators; S. cerevisiae expressing SARS-CoV PLpro, growth rescue; 330,000 compounds, 0.19% hits; calls by dose curve; also: 0% is about no effect; nearly all actives have a fitted effect of over 55% in size
# Pf growth 48h: P. falciparum growth inhibition at 48 hours (one generation); P. falciparum luciferase growth in erythrocytes, 48 h; Potency, µM (top dose mostly 28.7 µM), for the others: at the highest dose activity change, negative = inhibition, hits mostly inhibitors; 310,000 compounds, 5.9% hits; also: % is scaled to controls: 0 for no effect and ±100 for the full control effect
#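 Compounds are pin-transferred into medium, infected erythrocytes (2% hematocrit, 0.1% parasitemia final) are added, and plates sit one parasite generation at 37 C in 5% CO2. Detection reagent is then added and luminescence measured.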
# Pf growth 96h: P. falciparum growth inhibition at 96 hours. 320,000 compounds, 6.9% hits. AID 504834. P. falciparum luciferase reporter growth, 96 h. Potency, µM (series often up to 28.7 µM), without a hit: at the top dose activity change, negative = inhibition, hits mostly inhibitors; also: % is scaled to controls: 0 for no effect and ±100 for the full control effect
#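 96 h incubation, 37 C, 5% CO2, of luciferase-reporter P. falciparum-infected RBCs (2% hematocrit, 0.05% parasitemia final) with test compounds; endpoint luminescence.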
# AmpC detergent: blocks E. coli AmpC beta-lactamase in detergent assay; P00811; Potency, µM (titrated, usually from 114 µM), for the others: at the highest dose activity change, negative = inhibition, most hits filed as inhibitors; 370,000 compounds, 0.041% hits; AmpC hydrolysis of nitrocefin, absorbance 480 nm, 0.01% Triton;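 also: 0% = no-compound wells and -100% = no-enzyme wells; nearly all actives have a fitted effect of over 25% in size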
#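 20 mM phosphate pH 7.0 + 0.01% (detergent screen) or 0.0001% Triton X-100; 5.3 nM AmpC reagent; cpd preinc 15 min RT; nitrocefin (800 uM stock) to start; A480 q20 s × 4 min; Activity was normalised to no-enzyme and no-compound control wells.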
# The depositor's hits bear a star; ? = inconclusive; . = no result shown. Unless noted, calls follow the shape of the dose curve; as a rule, active = well fitted curve in the direction sought with a large enough effect; inconclusive = small, poorly fitted or top-dose-only effect, or another doubt; inactive = no such curve, though single readings can be large; an effect the other way counts as inactive or inconclusive. Potency is read from the fitted curve at half-maximal effect.
SMILES,Sm TGR inh,AmpC inh no detg,SARS PLP yeast,Pf growth 48h,Pf growth 96h,AmpC detergent
CSc1cccc(NC(=O)c2ccc3c(c2)CCCN3S(C)(=O)=O)c1,-0.1%,.,.,.,.,17.3%
CC(=O)N1c2ccc(S(=O)(=O)N3CCC(C(=O)NCc4ccccc4)CC3)cc2CC1C (stereo not drawn),-16.5%,32.8%,-17.6%,?,-23.2%,-6.2%
CC12CC3CC(C)(C1)CC(C(=O)NC1=NCCS1)(C3)C2,2.9%,-2.3%,-12.4%,.,11.7µM*,-0.4%
O=C(/C=C/c1ccccn1)c1cc(Cl)cc(Cl)c1O,39.8µM*,-30.1%,-2.9%,?,?,2.4%
COc1ccc(CN2CCNC(=O)C2CC(=O)NCc2ccc(C)s2)c(OC)c1 (stereo not drawn),31.6µM*,46.2%,-0.1%,18.6%,?,5.8%
COc1ccc(N2CCN(S(=O)(=O)c3ccc4c(c3)CCCN4C(C)=O)CC2)cc1,5.3%,.,.,.,.,2.5%
C1=C(c2cccc3ccccc23)N2CCN=C2S1,4.9%,-17.9%,20.3%,?,13.1µM*,-16.3%
COc1ccc(C2CC(c3ccc(Br)cc3)=NN2C(=O)CSC2=NCCS2)cc1 (stereo not drawn),-28.4%,3.3%,-13.3%,?,4.65µM*,?
C=C(C)COc1ccc(-c2ncnc(C(F)(F)F)c2-c2ccccc2)c(O)c1,0.0%,-30.6%,0.1%,1.65µM*,1.65µM*,-7.4%
CCOc1ccc(NC(=O)c2ccc3c(=O)n4nc(Nc5ccccc5C)sc4nc3c2)cc1,5.5%,.,.,.,.,22.8%
COc1cc(C2NCc3ccccc3-n3cccc32)ccc1O (stereo not drawn),-0.9%,-35.8%,-4.2%,2.62µM*,?,-8.0%
COc1ccc(CCNC(=O)c2ccc(Cl)c(S(=O)(=O)N3CCCC3)c2)cc1,1.1%,-20.2%,1.9%,11.7µM*,6.57µM*,8.0%
COc1cc2c(cc1OC)C1Cc3ccc(OC)c(OC)c3CN1CC2 (stereo not drawn),2.3%,-12.0%,9.3%,1.31µM*,?,-10.8%
Cc1c(Cl)cccc1NC(=O)Cn1nnc(-c2nc(-c3ccccc3)no2)c1N,-0.8%,.,.,.,.,15.2%
O=C(/C=C/c1cccs1)Nc1nncs1,2.5%,-5.4%,-1.7%,47.4%,97.8%,2.3%
CN(Cc1ccccc1)C(=C(Cl)Cl)/C(=C1/NCCN1Cc1ccc(Cl)nc1)[N+](=O)[O-],-10.9%,55.9%,-4.8%,.,9.28µM*,?
S=C(Nc1ccccc1)N1CCn2cccc2C1c1cccnc1 (stereo not drawn),-12.4%,-17.8%,-1.9%,3.1%,-6.4%,-4.8%
N#C/C(=C(\O)Cc1ccccc1)c1nc2ccccc2[nH]1,-6.0%,-22.9%,-12.0%,.,.,-0.2%
COc1cccc(NC(=O)CN(C)C(=O)c2cc(-c3ccccc3)nc3ccccc23)c1,-1.9%,-34.0%,-6.0%,?,?,0.0%
Cc1cc(CNC(=S)Nc2ccc(Br)cc2Cl)nn1C,7.94µM*,-16.4%,-0.1%,14.8%,-3.6%,-8.1%
CCOc1cc2c(cc1OCC)-n1cccc1C(c1ccc(OC)c(O)c1)NC2 (stereo not drawn),-8.9%,52.8%,0.7%,2.94µM*,5.4%,-0.4%
CCC(=O)N1CCc2cc(CNC(=O)c3ccccc3C)ccc21,2.4%,.,.,.,.,6.7%
CCc1cccc(-n2nnc(-c3nc(-c4ccccc4Cl)no3)c2N)c1,2.8%,.,.,.,.,15.8%
Fc1ccc(C2CC(c3ccc(F)cc3)n3ncnc3N2)cc1 (stereo not drawn),-0.1%,31.4%,-10.0%,?,-25.4%,?
CCOc1ccc(CCNC(=O)c2sc3ncccc3c2-n2cccc2)cc1OCC,1.2%,.,.,.,.,3.5%
SMILES,Sm TGR inh,AmpC inh no detg,SARS PLP yeast,Pf growth 48h,Pf growth 96h,AmpC detergent
CC(=O)Nc1ccc(NC(=O)CCCCCn2nnc3ccccc3c2=O)cc1,3.0%,-26.1%,1.7%,-8.9%,-7.9%,-7.9%
O=C(N[C@H]1CP(=O)(Oc2ccccc2)O[C@H](COCc2ccccc2)[C@H]1O)C(Cl)(Cl)Cl (stereo partly drawn),3.6%,32.9%,-0.5%,?,11.7µM*,2.2%
CC1=C(C(=O)OCC2CCCO2)C(c2cccc(C(F)(F)F)c2)C2=C(CC(c3ccco3)CC2=O)N1 (stereo not drawn),-32.7%,25.0%,-21.7%,13.1µM*,.,-2.1%
O=C1C(Cl)=C(NCC2CCCO2)C(=O)N1C1CCCCC1 (stereo not drawn),-18.7%,-7.5%,4.3%,?,?,3.1%
COc1ccc(CN2CCNC(=O)C2CC(=O)NC2Cc3ccccc3C2)c(OC)c1 (stereo not drawn),-9.6%,65.9%,0.0%,16.0%,1.9%,-4.5%
CCCC(C)c1nnc(NC(=O)CCS(=O)(=O)c2ccccc2)s1 (stereo not drawn),89.1µM*,-3.6%,1.8%,10.9%,23.6%,-11.1%
CC(C)Cn1c(N)c(C(=O)CSc2nnc(C3CC3)n2C2CC2)c(=O)n(C)c1=O,-3.0%,-5.1%,-0.6%,?,8.28µM*,-6.8%
CC(C)CSc1oc(-c2ccco2)nc1S(=O)(=O)c1ccc(Br)cc1,-18.2%,.,.,.,.,6.9%
Cc1cccn2c(=O)c3cc(C(=O)NCc4ccco4)c(=N)n(C(C)C)c3nc12,0.0%,-47.8%,-2.7%,?,.,2.4%
CCCN(Cc1nnc(-c2cccs2)o1)C(=O)c1cccc(S(=O)(=O)N2CCOCC2)c1,-11.1%,63.9%,0.1%,?,?,-1.7%
CC(C)(C)C(=O)NC1=NCCS1,3.6%,-8.2%,2.6%,9.8%,1.47µM*,?
OC(CN1CC=C(c2ccccc2)CC1)c1ccccc1 (stereo not drawn),-0.4%,-1.6%,12.7%,?,?,-4.2%
C=CCOc1c(Br)cc(CNc2ccc3[nH]c(=O)[nH]c3c2)cc1OCC,-13.1%,-45.5%,1.0%,2.1%,10.4µM*,0.2%
COc1ccc(OCC#CCN2CCCCCC2)cc1,?,-12.2%,0.3%,-0.8%,2.8%,?
CCN1C(=O)N[C@@H](c2cccs2)C(C(C)=O)=C1C,13.7%,-21.0%,-2.3%,57.2%,48.6%,1.7%
O=C(Nc1sc2c(c1C(=O)Nc1ccccc1Cl)CCCC2)c1ccccc1F,-0.8%,.,.,.,.,10.8%
Cc1ccc(-c2nc3ccccc3[nH]2)cc1NC(=O)COc1ccc(Cl)cc1Cl,0.3%,.,.,.,.,-1.4%

# Compound activity as filed in PubChem.
